For one assay, the target named is BZW1. The assay can be described thus: pooled miR-30 sensor sort-seq; sequence = guide strand. The settings on record: shRNA.
Regarding TTCTTCAGCATTTTTGAGCCAT, the sensor-assay potency score (higher = more potent) is -0.303. The same measure, in the same setting: under AATAATACAGTCTTGAAACTGA stands 0.296. Still for that read-out and setting: in the case of TTAACTTGTTAAAAACCTGAGC it was -0.612; in that of TAATACAGTCTTGAAACTGAGT, -0.709; in that of TTTTCTAGTTTTAAAACGCTGG, -0.34. TTATCCATGCTGACTTTCCGAA displayed a sensor-assay potency score (higher = more potent) of -0.947.

Another assay deals with C10orf129. The assay is described as above. Conditions: shRNA.
In the case of TGACACAGAAACACACAGGCTC, the sensor-assay potency score (higher = more potent) is 0.78.

For the sequence TTCTTGAAATCCAACCACCCAT, the sensor-assay potency score (higher = more potent) was -0.764. Same read-out and setting: under TACATCTCTGGATTTGCAGATA stands -0.615; under TTATCTGACACCAGGAGCTTGG, -0.78; under ATAGCTCTTATCTGACACCAGG, -1.02. On the same count and under the same terms, under ATACTGGGAATACTCGACCATT stands -1.34; under TAGCTCTTATCTGACACCAGGA, -0.145. As for AACTTGAATCAACTTCTTGAAA, the sensor-assay potency score (higher = more potent) is -1.71. Same read-out and setting: under TTTAGAACAGTCTCAGGGCAGA stands -0.497; under TGTAGGTCTGCTTTGGAGGGGC, -0.275.

Sequence TCTTGAAATCCAACCACCCATC gave a sensor-assay potency score (higher = more potent) of -1.29. Still for that read-out and setting: under AACTTCTTGAAATCCAACCACC stands -1.25.

A further assay deals with C10orf27. The assay is described as above. Conditions: shRNA.
The sequence TATCTTCGTTTTCTTCGGGGAT came in with a sensor-assay potency score (higher = more potent) of -0.791.

Sequence TTCGATGTCTTCTTCTCTGTGT came in with a sensor-assay potency score (higher = more potent) of 0.791.

TTTCGCTTTTTGTAAAAGGTGA came in with a sensor-assay potency score (higher = more potent) of -0.648.

TTTAGTAAGAGTTTTCACGGTA returned a sensor-assay potency score (higher = more potent) of 0.259. Sequence TTCTTCTCCAGTTTCAGCTCAG gave a sensor-assay potency score (higher = more potent) of -0.249.

The sequence ATATCTTCGTTTTCTTCGGGGA had a sensor-assay potency score (higher = more potent) of -0.103. Regarding TGATATCTTCGTTTTCTTCGGG, the sensor-assay potency score (higher = more potent) stood at 0.224. Still for that read-out and setting: under TCGAAATCCACAATCCCTGGGA stands 0.448.

For TTCTTCTCTGTGTTCTGGCTTG, the sensor-assay potency score (higher = more potent) was -0.353. Same read-out and setting: under TTGGATGTGGGTCACGTGCTGG stands -0.839; under TAAAAGGTGATATCTTCGTTTT, -1.08. Regarding TTTTGTAAAAGGTGATATCTTC, the sensor-assay potency score (higher = more potent) is -0.0398.

Another assay concerns the target C11orf49. The assay is described as above. Conditions: shRNA.
In the case of TAGCTATTAGACACAAAGGGGT, the sensor-assay potency score (higher = more potent) was -0.34. Still for that read-out and setting: in the case of TTGGCTAATATCTTCCCTGTTT it was -0.438; in that of AAATATTCAGTGAAGAACCTGG, 0.285; in that of TTCTGAGTGAGCTCCAGCGGGA, -1.01. Same read-out and setting: in the case of TCGTCCATGAGCACAATCCTGG it was -1.16; in that of TTCATGGTCAGCAAATCGCCAT, -0.72; in that of TTTTGCAAGTGAAATCATCTTC, 0.664. On to TTTCACATGTTTGTTTAGCTAT, for which the sensor-assay potency score (higher = more potent) was -0.281.

In turn, TTTCTGAGTGAGCTCCAGCGGG yielded a sensor-assay potency score (higher = more potent) of -0.907. On the same count and under the same terms, in the case of TTAGCTATTAGACACAAAGGGG it was -0.469.

(Values after the OligoGym collection.)
Note: reference of the scale not given here.
